Results as given in PubChem BioAssay (NCI).
About 79,000 compounds went through this panel and 15% of them were active in at least one assay; those are over-represented in the sample as a whole. Calls of active or inactive are those of the source. Cut-off read from the data, not from the text of the source: active = growth inhibition above about 70%; inactive = the rest.

Experiments:
[1] = NCI Yeast Anticancer Drug Screen. Data for the rad52 strain (AID 147);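 note: 0% = growth of vehicle-treated control cultures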; details: S. cerevisiae rad52 mutant growth inhibition, hits give high values
Procedure, shortened: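 Inhibition of yeast growth, referenced to vehicle controls, was the measured output for a strain with defective DNA damage repair.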

[2] = NCI Yeast Anticancer Drug Screen. Data for the wt1 strain (AID 149);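 note: 0% = growth of vehicle-treated wt1 cultures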; details: S. cerevisiae wt1 strain (SPY 50644) growth inhibition, hits give high values
Procedure, shortened: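 Using yeast strain wt1, compound-induced growth inhibition was determined against vehicle-treated cultures.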

[3] = NCI Yeast Anticancer Drug Screen. Data for the rad50EPP+ strain (AID 151);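 note: 0% = growth of vehicle-treated control cultures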; details: S. cerevisiae rad50 mutant strain, hits give high values
Procedure, shortened: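 Genetically defined yeast (rad50EPP+, DNA damage repair alteration) is grown with compound, and inhibition of growth is expressed relative to vehicle-treated controls.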

[4] = NCI Yeast Anticancer Drug Screen. Data for the mgt1 strain (AID 153); details: S. cerevisiae mgt1 mutant growth inhibition, hits give high values
Procedure, shortened: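 In the mgt1 strain, test compounds were added and growth inhibition was determined relative to vehicle-treated controls.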

[5] = NCI Yeast Anticancer Drug Screen. Data for the rad50 strain (AID 155);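 note: 0% = growth of vehicle-only cultures of the same strain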; details: S. cerevisiae rad50 strain growth inhibition, hits give high values
Procedure, shortened: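 Relative growth inhibition (compound vs vehicle) was measured in yeast with a defined repair-gene alteration.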

[6] = NCI Yeast Anticancer Drug Screen. Data for the mec2-1 strain (AID 157); details: S. cerevisiae mec2-1 strain, hits give high values
Procedure, shortened: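 Each compound was tested on mec2-1 yeast, a strain altered in DNA damage repair or cell cycle control. Growth inhibition is reported relative to vehicle.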

[7] = NCI Yeast Anticancer Drug Screen. Data for the rad14 strain (AID 159);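 note: 0% = growth of vehicle-treated control cultures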; details: S. cerevisiae rad14 strain growth inhibition, hits give high values
Procedure, shortened: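 Screen for anticancer potential: a yeast strain altered in DNA damage repair is grown with compound, and reduced growth is quantified against vehicle controls.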

[8] = NCI Yeast Anticancer Drug Screen. Data for the sgs1 mgt1 strain (AID 161);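 note: 0% = growth of cultures given vehicle only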; details: S. cerevisiae sgs1 mgt1 strain, hits give high values
Procedure, shortened: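 Inhibition of yeast growth, normalised to vehicle-treated controls, is reported for a strain bearing genetic alterations in DNA damage repair.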

[9] = NCI Yeast Anticancer Drug Screen. Data for the CLN2oe strain (AID 163);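 note: 0% = growth of vehicle-only control cultures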; details: S. cerevisiae CLN2oe strain, hits give high values
Procedure, shortened: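 First, the altered yeast strain was treated with each compound; second, its growth was measured; finally, inhibition was derived by comparison with vehicle controls.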

[10] = NCI Yeast Anticancer Drug Screen. Data for the cln2 rad14 strain (AID 165);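 note: 0% = growth equal to vehicle treated cultures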; details: S. cerevisiae cln2 rad14 strain, hits give high values
Procedure, shortened: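 Test compounds were added to cln2 rad14 yeast cultures; inhibition of growth was then determined by comparison with vehicle treatment.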

[11] = NCI Yeast Anticancer Drug Screen. Data for the bub3 strain (AID 167); details: S. cerevisiae bub3 mutant strain, hits give high values
Procedure, shortened: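 Screening used yeast with an engineered genetic alteration affecting cell cycle control. Compound-exposed cultures were compared with vehicle cultures, and reduced growth was taken as inhibition.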

[12] = NCI Yeast Anticancer Drug Screen. Data for the wt2 strain (AID 169);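 note: 0% = growth of vehicle-treated yeast cultures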; details: S. cerevisiae wt2 strain growth inhibition, hits give high values
Procedure, shortened: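 The panel's yeast strains carry defined changes in DNA repair or cell cycle genes. Each strain is grown with compound, and growth loss is scored relative to vehicle.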

[13] = NCI Yeast Anticancer Drug Screen. Data for the mlh1 strain (AID 171);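 note: 0% = growth of vehicle-treated control cultures of the same strain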; details: S. cerevisiae mlh1 strain growth inhibition, hits give high values
Procedure, shortened: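 Inhibition values reflect reduced yeast growth in the presence of compound, referenced to vehicle controls, using a strain chosen for its alteration in DNA repair or cell cycle control.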

[14] = NCI Yeast Anticancer Drug Screen. Data for the sgs1 strain (AID 173);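 note: 0% = growth of vehicle-only control cultures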; details: S. cerevisiae sgs1 mutant, hits give high values
Procedure, shortened: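 Vehicle-treated cultures served as reference for growth inhibition of a yeast strain altered in DNA damage repair or cell cycle control after compound exposure.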

[15] = NCI Yeast Anticancer Drug Screen. Data for the mlh1 rad18 strain (AID 175); details: S. cerevisiae mlh1 rad18 strain growth inhibition, hits give high values
Procedure, shortened: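 Inhibition values reflect reduced growth of mutant yeast versus vehicle-treated controls following compound exposure; the mutations affect DNA damage repair.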

[16] = NCI Yeast Anticancer Drug Screen. Data for the rad18 strain (AID 177); details: S. cerevisiae rad18 mutant growth inhibition, hits give high values
Procedure, shortened: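 Steps: expose repair-mutant yeast to compound; measure growth; express as inhibition relative to vehicle control.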

[17] = at 5.0 µM (retest, dose inferred, filed as 0.5)
[18] = at 50.0 µM (retest, dose inferred, filed as 5.0)

Measured: growth inhibition

NCc1c(O)ccc2ccccc12
inactive: [1]; at 1.2 µM -17% | [1]; at 3.7 µM -11% | [1]; at 11.0 µM -1% | [1]; at 33.0 µM 64% | [2]; at 1.2 µM 8% | [2]; at 3.7 µM 11% | [2]; at 11.0 µM 27% | [3]; at 1.2 µM -5% | [3]; at 3.7 µM -18% | [3]; at 11.0 µM 10% | [3]; at 33.0 µM 52% | [4]; at 1.2 µM -2% | [4]; at 3.7 µM -7% | [4]; at 11.0 µM 3% | [5]; at 1.2 µM -11% | [5]; at 3.7 µM -10% | [5]; [17] -150% | [5]; at 11.0 µM 2% | [6]; at 1.2 µM -3% | [6]; at 3.7 µM -1% | [6]; [17] -46% | [6]; at 11.0 µM 4% | [6]; at 33.0 µM 25% | [6]; [18] -15% | [6]; at 50.0 µM 47.5% | [7]; at 1.2 µM -3% | [7]; at 3.7 µM 5% | [7]; at 11.0 µM 49% | [8]; [17] -60% | [9]; at 1.2 µM -6% | [9]; at 3.7 µM -4% | [9]; at 11.0 µM -1% | [9]; at 33.0 µM 18% | [10]; [17] -53% | [10]; [18] -25% | [10]; at 50.0 µM 17.2% | [11]; at 1.2 µM -7% | [11]; at 3.7 µM -4% | [11]; [17] -71% | [11]; at 11.0 µM 0% | [11]; [18] 60% | [12]; at 1.2 µM 6% | [12]; at 3.7 µM 9% | [13]; at 1.2 µM -10% | [13]; at 3.7 µM -4% | [13]; at 11.0 µM 4% | [14]; at 1.2 µM -10% | [14]; at 3.7 µM -5% | [14]; at 11.0 µM 37% | [15]; [17] -138% | [16]; at 1.2 µM -6% | [16]; at 3.7 µM -6% | [16]; at 11.0 µM 7%
active: [1]; at 100.0 µM 99% | [2]; at 33.0 µM 90% | [2]; at 100.0 µM 99% | [3]; at 100.0 µM 88% | [4]; at 33.0 µM 98% | [4]; at 100.0 µM 99% | [5]; at 33.0 µM 92% | [5]; [18] 83% | [5]; at 50.0 µM 89.2% | [5]; at 100.0 µM 98% | [6]; at 100.0 µM 99% | [7]; at 33.0 µM 99% | [7]; at 100.0 µM 99% | [8]; [18] 74% | [8]; at 50.0 µM 85.9% | [9]; at 100.0 µM 98% | [11]; at 33.0 µM 79% | [11]; at 50.0 µM 93.7% | [11]; at 100.0 µM 98% | [12]; at 11.0 µM 70% | [12]; at 33.0 µM 99% | [12]; at 100.0 µM 99% | [13]; at 33.0 µM 96% | [13]; at 100.0 µM 98% | [14]; at 33.0 µM 99% | [14]; at 100.0 µM 99% | [15]; [18] 83% | [15]; at 50.0 µM 94% | [16]; at 33.0 µM 87% | [16]; at 100.0 µM 99%
